High-throughput results deposited in PubChem by several laboratories.
In the library only some 5.4% were active in any assay of this set; here they are far more common.
SMARCA2 activ – increases SMARCA2 function in MMTV reporter cells | MG213 cells, MMTV-luciferase reporter, dexamethasone, overnight | activation, % at 9.1 µM | actives 1% (n = 370,000) | AID 652017; in the data active = activation above about 7.8%;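 note: 0% = vehicle wells and 100% = reference activator wells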
M18AAP inhibitor – PfM18AAP enzyme inhibition; actives 1.2% (n = 290,000); recombinant PfM18AAP, H-Glu-NHMec fluorogenic cleavage; inhibition, % at 7.35 µM;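 active = inhibition above the campaign mean inhibition over all tested compounds plus 3 SD, cut at about 28% in these data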;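 note: 0% = plate median of test compound wells and 100% = 2 mM ZnCl2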
ALR inh – inhibitors of human sulfhydryl oxidase ALR | purified ALR, DTT oxidation, H2O2 HRP-luminol luminescence | inhibition, % (test concentration not listed) | actives 3.8% (n = 290,000) | AID 485317;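 active = mean replicate inhibition above about 79%, with every replicate also reaching it, limit read from the data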
Exocytosis inh – lytic granule exocytosis inhibition; TALL-104 LAMP-1 surface exposure, flow cytometry; cells stimulated with thapsigargin and PMA; inhibition, % at 10 µM; actives 0.66% (n = 360,000);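 active = inhibition above about 55%, limit read from the data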
MIN6 prolif – MIN6 beta-cell proliferation induction. MIN6 cells proliferation, ATPlite luminescence, 48 h; cells starved in 0.2% serum; 100% = growth in 10% serum. proliferation, % at 10 µM. actives 0.29% (n = 330,000). AID 2380;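 active = compounds whose signal lies at least 3.5 SD above the mean of all wells on their plate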;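 note: 0% = DMSO-treated cells in low-serum medium and 100% = 10% serum control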
JMJD2C inh – inhibitors of human GASC-1 (JMJD2C) demethylase; GST-JMJD2C(1-420) H3K9me3 demethylation, DELFIA europium; inhibition, % at 2.35 µM; actives 0.069% (n = 330,000); Q9H3R0; AID 2099;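 active = more than half of a compound's replicate wells show inhibition beyond 50%, single wells judged on their own value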;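 note: signal counts dimethyl H3K9 product captured on neutravidin plate; 0% = median of DMSO wells and 100% = 0.3 times that DMSO median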
Target sequence (Q9H3R0 1-420 limits assumed): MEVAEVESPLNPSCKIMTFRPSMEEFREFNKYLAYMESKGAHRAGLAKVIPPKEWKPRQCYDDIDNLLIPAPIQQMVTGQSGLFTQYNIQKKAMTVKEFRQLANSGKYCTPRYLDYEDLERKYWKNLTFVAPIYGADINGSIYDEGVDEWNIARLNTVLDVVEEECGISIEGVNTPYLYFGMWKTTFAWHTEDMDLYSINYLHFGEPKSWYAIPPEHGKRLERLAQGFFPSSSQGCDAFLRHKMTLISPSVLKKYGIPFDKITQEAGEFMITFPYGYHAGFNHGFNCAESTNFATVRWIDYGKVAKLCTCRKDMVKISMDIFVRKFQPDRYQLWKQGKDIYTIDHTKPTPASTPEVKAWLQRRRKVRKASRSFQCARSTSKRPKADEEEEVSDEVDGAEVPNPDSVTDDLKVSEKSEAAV
SMARCA2 conf – SMARCA2 activation, confirmation screen; shares compounds with SMARCA2 activ; MG213 cells, MMTV-luciferase with dexamethasone, luminescence, overnight; MG213 cells expressing E1A, Rb sequestered; DMSO wells 0%, reference activator 100%; activation, % at 9.1 µM; actives 30% (n = 3,500); AID 652260;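 active = activation above its plate's cutoff, the mean activation of tested wells plus 3 SD, cut at about 7.9% in these data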
VP16 Luc act – activates GAL4-VP16 luciferase, flagging SMARCA2 activator hits. actives 41% (n = 3,500). HEK293 GAL4-VP16 pG5luc reporter, luciferase luminescence; scaled: DMSO wells 0%, SAHA wells 100%. shares compounds with SMARCA2 activ. activation, % at 9.1 µM;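 active = activation above the solvent-only control well mean plus 3 SD, averaged across control plates, cut at about 5.2% in these data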
An asterisk follows results filed as active; x = not tested or not shown.

SMILES | SMARCA2 activ | M18AAP inhibitor | ALR inh | Exocytosis inh | MIN6 prolif | JMJD2C inh | SMARCA2 conf | VP16 Luc act
CCOC(=O)c1[nH]c2ccc(OC)cc2c1NC(=O)c1nonc1C | 1.1 | 11.8 | -16.7 | -0.1 | 0.0 | -0.3 | x | x
COc1ccc(-n2c(SCC3CNC(=O)O3)nnc2-c2ccc(Cl)cc2)cc1 (stereo unspecified) | 11.7* | -3.7 | -18.8 | -2.0 | 0.3 | 3.9 | 1.1 | -2.1
COc1cccc(C(=O)Nc2ccc3c(c2)OC[C@H](C)N(C(=O)C2CCCC2)C[C@@H](C)[C@@H](OC)CN(C)C3=O)c1 | 1.0 | x | x | -10.8 | x | x | x | x
CN(c1ccccc1)S(=O)(=O)c1cccc(NC(=O)c2cc3ccccc3oc2=O)c1 | 11.7* | -9.9 | -4.1 | -1.0 | -2.1 | 1.9 | -0.8 | 6.3*
Nc1ncnc2c1ccn2[C@H]1CN(Cc2ccc(Cl)cc2)C[C@@H](CO)O1 | -3.0 | x | x | -15.1 | x | x | x | x
COc1ccccc1CC(=O)N1CCC(CCC(=O)NC2CC2)CC1 | 8.8* | -18.5 | -1.4 | -1.8 | 4.5 | 10.9 | -2.8 | 1.4
C#CCCN([C@@H](CC(C)C)C(=O)OC)S(=O)(=O)c1ccc(F)cc1Br | -4.4 | x | x | x | x | x | x | x
O=C(Nc1nc2ccccc2n1CCN1CCCC1)c1ccc(Cl)cc1 | 9.1* | 2.0 | x | 0.1 | -1.8 | 1.1 | 18.1* | 13.5*
CCOC(=O)C(=Cc1ccc(-c2ccsc2C(=O)OC)o1)C(=O)OCC | 5.5 | -3.9 | x | 0.4 | -5.5 | -2.0 | x | x
Cc1cc(N2CCN(CC(C)(C)O)C[C@H]2C)ccc1N1CCN(CC(C)(C)O)[C@@H](C)C1 | -3.0 | x | x | x | x | x | x | x
COc1ccc(NS(=O)(=O)/C=C/c2ccccc2)cc1 | 8.6* | 2.5 | -2.8 | -4.3 | 0.0 | 3.2 | -1.9 | 1.5
COc1ccc(OC)c(S(=O)(=O)CC(=O)c2cc3ccc(OC)cc3oc2=O)c1 | x | 10.3 | -14.3 | -2.3 | -1.4 | 1.1 | x | x
COc1ccc(S(=O)(=O)NC(N)=NCCc2ccc(OC)c(OC)c2)cc1 | 10.3* | -1.5 | -2.9 | x | -3.5 | 81.5 | 0.8 | 3.6
COC(=O)[C@]12C[C@H](CC(=O)N3CCCCC3)C(=O)N(Cc3ccc(Cl)cc3Cl)C1=C[C@H](COCc1ccccc1)O[C@@H]2C | -3.1 | x | x | x | x | x | x | x
Cc1ccc(NC(=O)CSc2nc(=O)n(CCCN3CCOCC3)c3c2CCCC3)c(C)c1 | -2.8 | x | 2.0 | 3.3 | 4.2 | 15.0 | x | x
COc1ccc(NC(=O)c2cc(F)cc(F)c2)cc1Cl | 9.0* | 6.7 | -2.7 | -1.1 | 3.0 | -1.0 | 0.9 | 2.7
C[C@H](c1ccccc1)N1C[C@@H](COCc2ccccc2)Oc2cc(N3CC[C@@H](O)C3)ccc2S1(=O)=O | -6.1 | x | x | -0.3 | x | x | x | x
COc1ccc(C2=Nc3ccccc3N(C(=O)c3cccnc3)C2C(=O)NC(C)(C)C)cc1 (stereo unspecified) | 1.5 | x | x | -6.8 | x | x | x | x
COc1cc(/C=N/NS(=O)(=O)c2ccc(C)cc2)ccc1OCc1ccc(C(=O)O)cc1 | 9.4* | 17.2 | 21.9 | -0.7 | -2.5 | 8.3 | 18.5* | 13.6*
COC(=O)c1cc(-c2ccc(C)cc2)c(=O)n2c1CCC2 | -3.2 | x | x | x | x | x | x | x
CC(=O)Nc1ccc2c(c1)ncn2-c1ccccc1 | 11.6* | -2.6 | -33.2 | -6.7 | -1.0 | 1.9 | 15.7* | 7.3*
Cc1ccc(NCCC(=O)c2cccs2)cc1 | 11.3* | 7.0 | 98.6* | -1.0 | -6.7 | -34.8 | 7.3 | 13.7*
O=C(NC1CCCCC1)c1ccc(-c2ccccc2[N+](=O)[O-])o1 | 10.7* | 4.8 | -24.8 | -2.2 | -5.0 | -10.6 | 8.7* | 12.3*
Cc1cc(NC(=O)CSc2nc3sc4c(c3c(=O)n2C)CCCC4)no1 | -1.4 | -8.5 | -7.1 | -1.6 | 0.2 | 7.0 | x | x
CN(C)CCCNc1cc(C(C)(C)C)nc2c(-c3ccccc3)cnn12 | 9.3* | 6.3 | 99.0* | 6.3 | -4.0 | -10.1 | 6.1 | 6.7*
COc1cccc(NC(=O)c2ncc(Cl)c(Cl)c2Cl)c1 | 8.7* | -15.3 | x | -2.6 | -5.7 | 0.5 | 5.9 | 2.0
